The values below come from PubChem BioAssay (NCATS).

Test [1] in a line: Cell Viability - LYMP2-007 (AID 979).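 Also: cells exposed to compound for 24 h before reading; 0% = DMSO only and the negative end = 92 µM tetraoctylammonium bromide; nearly all actives have a fitted effect of over 60% in size.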 Put shortly:
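Cells are seeded at 2500 per well and rested 5 hr. Compounds are then added over a concentration series for 24 hr at 37 C. CellTiter-Glo is added for 30 min at room temperature before luminescence reading.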

Test [2] in a line: Cell Viability - LYMP2-008 (AID 980).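 Also: cells exposed to compound for 24 h at 37 °C; % is scaled to controls: 0 for no effect and ±100 for the full control effect; nearly all actives have a fitted effect of over 60% in size.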 An outline of the steps:
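Cells seeded at 2500/well and rested 5 hr at 37 C; compounds added over a concentration range and incubated 24 hr at 37 C; CellTiter-Glo added, 30 min at room temperature; luminescence read and AC50 fitted with Hill model.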

A short description of test [3]: Cell Viability - LYMP2-010 (AID 981).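 Also: cells exposed to compound for 24 hours at 37 °C; % is scaled to controls: 0 for no effect and ±100 for the full control effect; nearly all actives have a fitted effect of over 55% in size.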 Put shortly:
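Steps: seed 2500 LYMP2-010 cells per well; incubate 5 hr at 37 C; add compound; incubate 24 hr at 37 C; add CellTiter-Glo, wait 30 min at room temperature; read luminescence. Concentration-response fitted to Hill equation for AC50.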

Test [4] is described as follows: Cell Viability - LYMP2-012 (AID 982).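 Also: cellular ATP by luciferase luminescence where a drop means cytotoxicity; cells exposed to compound for one day before reading; 0% = DMSO only and full loss = 92 µM tetraoctylammonium bromide; nearly all actives have a fitted effect of over 55% in size.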
The nature of test [5]: Cell Viability - LYMP2-016 (AID 984).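 Also: cells exposed to compound for 24 hours at 37 °C; % is scaled to controls: 0 for no effect and ±100 for the full control effect; nearly all actives have a fitted effect of over 55% in size.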 Put shortly:
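Cells were seeded at 2500 per well and rested 5 hr before a 24 hr compound exposure at 37 C. Viability was then gauged as cellular ATP by luciferase luminescence, with AC50 values fitted to the Hill equation.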

Test [6] in a line: Cell Viability - LYMP2-018 (AID 985).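 Also: plate controls were DMSO only for no effect and tetraoctylammonium bromide at 92 µM for full effect; nearly all actives have a fitted effect of over 50% in size.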 Put shortly: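 Seed 2500 lymphoblastoid cells per well, incubate 5 hr at 37 C, add compound and incubate 24 hr at 37 C, add CellTiter-Glo, wait 30 min at room temperature, then read luminescence.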
The nature of test [7]: Cell Viability - LYMP2-020 (AID 986).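 Also: cells exposed to compound for 24 h at 37 °C; plate controls were DMSO only for no effect and tetraoctylammonium bromide at 92 µM for full effect; nearly all actives have a fitted effect of over 55% in size.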 Put shortly:
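Seed 2500 cells per well and incubate 5 hr at 37 C. Add compounds at a concentration series and incubate 24 hr at 37 C. Add CellTiter-Glo, wait 30 min at RT, read luminescence, and fit a Hill curve for AC50.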

Test [8] can be described thus: Cell Viability - LYMP2-022 (AID 987). An outline of the steps: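 Cells were seeded at 2500 per well, rested 5 hr at 37 C, and treated with titrated compounds for 24 hr at 37 C. Cellular ATP was then quantified by luciferase luminescence, and AC50 values were derived from Hill-modelled concentration-response curves.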
Test [9] in a line: Cell Viability - LYMP2-024 (AID 988).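 Also: plate controls were DMSO only for no effect and 92 µM tetraoctylammonium bromide for full effect; nearly all actives have a fitted effect of over 60% in size.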 Put shortly:
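qHTS cytotoxicity, human lymphoblastoid line, complete medium; 24 h cpd treatment, 37 C; CellTiter-Glo ATP luminescence readout; tetraoctylammonium bromide positive control; AC50 via Hill fit.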

A short description of test [10]: Cell Viability - LYMP2-026 (AID 989).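 Also: cells exposed to compound for 24 h at 37 °C; % is scaled to controls: 0 for no effect and ±100 for the full control effect; nearly all actives have a fitted effect of over 50% in size.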 An outline of the steps:
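Cells are seeded at 2500 per well and held 5 hr at 37 C. Compounds are added in concentration series for 24 hr, then CellTiter-Glo reagent is applied and luminescence read.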

Test [11] addresses Alpha-galactosidase A (Homo sapiens) (UniProt P06280). The test is described as follows: Counterscreen for Glucocerebrosidase Inhibitors: qHTS Assay for Human alpha-Galactosidase at pH 4.5 (AID 992). Also: 0% is about no effect. An outline of the steps:
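Each compound is preincubated briefly with 2 nM enzyme before substrate addition (80 uM); plates then sit 20 min at ambient temperature, are quenched with 1M NaOH/1M glycine, and read fluorometrically.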
On the technique in general: The purpose of a counterscreen is to sort out artefacts and off-target activity.

Test [12] is described as follows: Cell Viability - LYMP1-002 - Assay at 24 hr (AID 993). Also: % is scaled to controls: 0 for no effect and ±100 for the full control effect. Put shortly:
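Acute toxicity is measured as concentration-dependent loss of cellular ATP in a human lymphoblastoid line (Coriell LYMP1-002) after 24 h treatment in complete medium. ATP is quantified by luciferase luminescence and AC50 derived by Hill modelling.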

The nature of test [13]: Cell Viability - LYMP1-002 - Assay at 40 hr (AID 994).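 Also: 0% = DMSO only and full inhibition = 92 µM tetraoctylammonium bromide; nearly all actives have a fitted effect of over 60% in size.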 An outline of the steps: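 Cells are plated at 2500 per well and rested 5 hr at 37 C. Compounds are added and incubated 40 hr at 37 C. CellTiter-Glo reagent is added for 30 min at room temperature before luminescence is read.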
Test [14] concerns the target alpha-glucosidase (Oryza sativa, rice) (UniProt Q653V4). The test is described as follows: Counterscreen for Glucocerebrosidase Inhibitors: qHTS Assay for Rice alpha-Glucosidase at pH 5.0 (AID 997).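 Also: 0% = full activity with enzyme and -100% = basal without enzyme.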 Put shortly:
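Endpoint fluorogenic assay at pH 5.0: compounds (0.7 nM to 77 uM) titrated against 4 nM rice enzyme and 400 uM 4-MU-alpha-glucoside for 20 min at room temperature; NaOH/glycine stop, read ex 365/em 440 nm, Hill-fitted AC50.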

The target in test [15] is DNA repair nuclease/redox regulator APEX1 (Homo sapiens) (UniProt P27695). The test is described as follows: qHTS Validation Assay for Inhibitors of the Human Apurinic/apyrimidinic Endonuclease 1 (APE1) (AID 1705;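 also: TAMRA fluorescence gain over two minutes as APE1 cuts a quenched THF abasic duplex; % is scaled to controls: 0 for no effect and ±100 for the full control effect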). Put shortly: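 qHTS, 1536-well. APE1 + cpd 15 min RT → 50 nM TAMRA/BHQ-2 THF-abasic dsDNA substrate → kinetic fluorescence, 3 reads/60 s; delta(read3−read1) = reaction progress. No-enzyme buffer = negative control.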
Chain of DNA repair nuclease/redox regulator APEX1 (Homo sapiens) (P27695 whole entry, looked up): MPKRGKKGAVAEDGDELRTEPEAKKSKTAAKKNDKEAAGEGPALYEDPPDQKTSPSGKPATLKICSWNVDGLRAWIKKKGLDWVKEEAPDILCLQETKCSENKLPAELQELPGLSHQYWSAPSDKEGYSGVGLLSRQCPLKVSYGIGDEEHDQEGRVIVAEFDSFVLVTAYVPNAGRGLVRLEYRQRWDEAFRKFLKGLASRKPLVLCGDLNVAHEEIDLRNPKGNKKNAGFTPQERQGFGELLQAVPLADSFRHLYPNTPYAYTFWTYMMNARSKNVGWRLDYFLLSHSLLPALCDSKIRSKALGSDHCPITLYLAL
In general terms: qHTS replaces the single test concentration by a dilution series.

Test [16] can be described thus: Counterscreen for APE1 Inhibitors: Fluorescent Dye Displacement Validation Assay (AID 1707).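 Also: plate controls were ThO with dsDNA and no compound for no effect and ThO without dsDNA for full effect.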 Put shortly:
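Loss of Thiazole Orange fluorescence marks promiscuous DNA binders. The dye (250 nM) is mixed with 50 nM abasic-site dsDNA in pH7.5 Tris buffer containing MgCl2, then compounds are added and emission is read once.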

In test [17] the target is Endonuclease 4 (Escherichia coli (strain K12)) (UniProt P0A6C1). The test is described as follows: Counterscreen for APE1 Inhibitors: qHTS Validation Assay for Inhibitors of Endonuclease IV (AID 1708). Also: % is scaled to controls: 0 for no effect and ±100 for the full control effect. An outline of the steps: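 Conditions: 2 nM enzyme, 50 nM TAMRA/BHQ-2 substrate, pH 7.5 Tris buffer with 2 mM MgCl2, RT. Compound preincubation 15 min; readout three fluorescence reads 60 s apart, third-minus-first.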

The nature of test [18]: Cell Viability - LYMP2-014 (AID 983).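 Also: cells exposed to compound for 24 h at 37 °C; plate controls were DMSO only for no effect and 92 µM tetraoctylammonium bromide for full effect; nearly all actives have a fitted effect of over 50% in size.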 An outline of the steps:
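Cells are plated at 2500/well and left 5 hr at 37 C. Compounds are added across a concentration range and incubated 24 hr at 37 C in complete medium. CellTiter-Glo is added, and luminescence is read after 30 min at room temperature.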

Test [19] can be described thus: qHTS Assay for Lipid Storage Modulators (AID 1519; calls by dose curve; as to activity change, negative = inhibition: % is scaled to controls: 0 for no effect and ±100 for the full control effect). Particulars: Drosophila S3 cells, BODIPY lipid droplet/cell ratio, laser cytometry, cells loaded with oleic acid. Put shortly:
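Cells seeded at 5,000 per well were treated with compounds over a concentration series and loaded with oleic acid (400 uM, as added). Lipid droplet fluorescence (488 nm excitation, 500-530 nm channel) was read by laser-scanning cytometry and normalized to 20 uM Triacsin C.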

Setting [20] is: measured here: cell count channel max response.
Where [21] appears, read: measured here: lipid channel max response.

Each structure is given as a SMILES string. Results filed as inconclusive are left out. Calls of active or inactive are those of the source. Unless noted, calls follow the shape of the dose curve; as a rule, active = well fitted curve in the direction sought with a large enough effect; inconclusive = small, poorly fitted or top-dose-only effect, or another doubt; inactive = no such curve, though single readings can be large; an effect the other way counts as inactive or inconclusive.

Chain of Alpha-galactosidase A (Homo sapiens) (P06280 whole entry, looked up): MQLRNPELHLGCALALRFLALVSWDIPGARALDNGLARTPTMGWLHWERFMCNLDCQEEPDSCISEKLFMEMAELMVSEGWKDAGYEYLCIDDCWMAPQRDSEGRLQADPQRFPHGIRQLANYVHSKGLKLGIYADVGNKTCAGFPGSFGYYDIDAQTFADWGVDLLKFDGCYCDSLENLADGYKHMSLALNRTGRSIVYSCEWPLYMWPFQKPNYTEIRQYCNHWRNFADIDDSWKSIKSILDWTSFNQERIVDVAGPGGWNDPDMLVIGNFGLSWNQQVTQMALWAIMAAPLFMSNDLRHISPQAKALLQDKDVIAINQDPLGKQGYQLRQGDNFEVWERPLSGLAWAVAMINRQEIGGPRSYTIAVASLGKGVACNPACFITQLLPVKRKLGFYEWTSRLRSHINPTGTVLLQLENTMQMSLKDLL

For the compound `NC(=O)c1ncn([C@@H]2O[C@H](CO)[C@@H](O)[C@H]2O)n1`, the Potency entry in test [1], in test [2], in test [3], in test [5], in test [6] and in test [7] was “inactive” in each case. The Potency entry in [8], in [10], in test [12], in test [13], in test [15] and in test [16] was “inactive” throughout. Further, in [17], the Potency result is “inactive”. Besides, the compound was classed as inactive in test [4], in [9], in test [11] and in test [14].

As for `CC[C@H]1CN2CCc3cc(OC)c(OC)cc3[C@@H]2C[C@@H]1C[C@H]1NCCc2cc(OC)c(OC)cc21`, the Potency entry in test [16] and in test [17] was “inactive” in each case.

As to `CCCCCCCCCCCCOS(=O)(=O)O`, the Potency entry in test [1], in test [2], in test [3], in [5], in [6] and in [7] was “inactive” throughout. The Potency result in test [8], in test [10], in test [12] and in [13] was “inactive” throughout. Further, the call in test [4], in test [18] and in [9] was inactive.

With `CCCn1cnc2c1c(=O)n(CCCCC(C)=O)c(=O)n2C`, the result in test [11] and in test [14] was inactive. Besides, the activity change, negative = inhibition in test [19] (at 57.5 µM (top of the series)) was 0.49% (inactive). Further, the max response in test [19] (setting [20]) amounted to 51.1%; in [19] (setting [21]) it was 50.9%. In addition, the Potency entry in test [15], in test [16] and in test [17] was “inactive” in each case.

Consider `CCCCOC(=O)c1ccc(O)cc1`, for which the Potency result in [1], in test [2], in [3], in test [5], in test [6] and in test [7] was “inactive” in each case. Also, the Potency entry in [8], in test [10], in test [12] and in [13] was “inactive” each time. Moreover, the result in test [4], in test [18] and in [9] was inactive. For the same compound, the activity change, negative = inhibition in test [19] (at 25.7 µM (top of the series)) was -2.55% (inactive). The figures for the max response in [19] (setting [20]) and in test [19] (setting [21]) were -1.21% and -4.1%, respectively.

As for `NCCNCCNCCNCCN`, the Potency result in test [1], in test [2], in [3], in test [5], in test [6] and in [7] was “inactive” each time. In addition, the Potency entry in [8], in test [10], in test [12] and in test [13] was “inactive” throughout. Besides, the result in test [4], in [18] and in [9] was inactive.

As for `C#CCN(C)Cc1ccccc1`, the call in test [11] and in test [14] was inactive. Further, the activity change, negative = inhibition in test [19] (at 25.7 µM (top of the series)) is -2.03% (inactive). Besides, the max response in test [19] (setting [20]) is -10.9%; in test [19] (setting [21]), -13.8%. In addition, the Potency result in test [15], in test [16] and in [17] was “inactive” each time.

Turning to `CN(C)CC[C@@H](c1ccc(Cl)cc1)c1ccccn1`, the activity change, negative = inhibition in test [19] (at 57.5 µM (top of the series)) is -0.0513% (inactive). Also, the max response in test [19] (setting [20]) worked out at 35.1%; in test [19] (setting [21]) it was 34.2%. Moreover, the Potency result in [15], in [16] and in test [17] was “inactive” throughout.
